Measured values: PubChem BioAssay AID1347426 (Functional Genomics Laboratory (NCATS/FGL), 2020)
Hit rate of the full screen: of about 31,000 sequences, about 1,400 (4.5%) were called active. Many of the other results were omitted from the sample, so actives are more common in it than they were. Values without a mark were called inactive.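 The calls were made as follows: active = median seed-adjusted z-score above 1 or below -1; inactive = the rest.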

experiment: Novel Modifiers of Survival Motor Neuron (SMN) Protein: Gene Identification via Genome-wide siRNA Screen; conditions: HEK293T SMN2-luciferase reporter, siRNA knockdown, 72 h; actives lie on both sides;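 also: luminescence tracks full-length SMN protein made from the SMN2 reporter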
Method in brief: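 Steps: spot 1 pmol siRNA, add Lipofectamine RNAiMax in serum-free DMEM, seed HEK293T SMN2–luciferase reporter cells; incubate 72 h at 37 °C; add ONE-Glo; normalize luminescence to control siRNA, log10, MAD. Candidates: |MAD| > 1.0.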

Row | Sequence | median seed-adjusted z-score
1 | GAUGAUUACCAGGAACGAATT against CAPRIN1 | 1.36 (active)
2 | GGUUGUUUUGGAAACCGAATT against NAT12 | -0.0807
3 | CAAGAACUCGGAUAAUGAUTT against IL2RG | -0.155
4 | AGUUCACCCUCGUACUCUATT against FURIN | 0.0975
5 | GAAUAUGGGUUGGCCUAUATT against ZNF655 | -0.156
6 | CAUUGUCGUUGGUGCAGUATT against ADCY10 | -0.573
7 | GAACCUCUAUUGUGGACAATT against TMEM1 | -0.191
8 | GAAUCAACUUUGCCGUGUUTT against SHMT2 | -0.0453
9 | GCAUCAACAGUAAUGAGAATT against KRT39 | 0.161
10 | GGAAAGUUGUGGGUCUAAUTT against SERPINA7 | 0.0925
11 | GCACUUUUCGAGGAGGAGATT against SLC12A7 | -0.0309
12 | CAAAAAUGAUUGCGAAUGATT against APOL4 | -0.54
13 | GUACAGGGAGCAGAUCAAATT against HRAS | -0.85
14 | CAGAUGAAGUGAUCGGUGATT against CIITA | -0.109
15 | GAGUCGUUGUCCAUCUUAATT against SR140 | 1.16 (active)
16 | GUCCCGCUAUGACUACUUUTT against GRM2 | -0.664
17 | GGUCUUCAGUGAACAGUUUTT against ZNF562 | -0.0954
18 | CCACUAGUGAAACAACCAATT against PCLO | -0.734
19 | GGAACAAAAGGAUCGAAUATT against CLSTN3 | 0
20 | GCAUGAACCAGUUAUCACATT against SCYL2 | -0.0652
21 | GCAGAGGAGUCAAUGCUAUTT against ARL8B | -0.477
22 | GGGUGAAGUCUCUCAAGAATT against LLGL1 | -1.13 (active)

Row | Sequence | median seed-adjusted z-score
23 | GCAUUUGUUUGGGUUGCGATT against MTF2 | 0
24 | GGCUUGCUGUAAUUACCCATT against ABCB1 | -0.384
25 | AAAUGCAAUUCAAGCCUUUTT against GFRA1 | 0.125
26 | GAGCCGCUGGUGUAUCUUUTT against TLR4 | 0.113
27 | CGAGGACACCCUUAGCAGUTT against ADRA1B | -0.472
28 | GAACGAGCUGGAUCCAUUATT against ARSF | 0.111
29 | GACCAUACCCAGUACCGAUTT against MYH15 | -0.939
30 | AGAGAAUCCAGGAUCAGAATT against CHIT1 | -0.578
31 | GGAAAUAGGUCUAGUACUATT against PRPF4B | -2.29 (active)
32 | GAUGAGACUUUGACUAUAATT against FGD6 | 0.536
33 | GAUGUAAACCCUGAACUAATT against CSRP2 | -0.829
34 | GGAGCAUUCUCAUUCGAGATT against CSTF3 | 0.0879
35 | AGCUUUUGUUGAGAGUUCATT against YY1 | 1.94 (active)
36 | ACAUGCAGCUGGUAAGGAUTT against MFSD4 | -1.89 (active)
37 | GGUAGAAUCUAGGUAUGCATT against RAD51 | 0.594
38 | GCAUCAUCCAGAACACGGATT against ARHGEF18 | 0.586
39 | GGAUCAAGGCUAUGUGGAUTT against CYB5R1 | 0
40 | AGGUCAUUGCUGAGAAGUATT against FMNL1 | -0.3
41 | GAGAAGACCUUUAUACGAATT against XPOT | 0.366
42 | CUGUGAAAAUGGGACGGGATT against NDUFA6 | -0.457
43 | CCAGUUUAUUGGAAACCGATT against NOP56 | 0.307
44 | CCCUCUCACUUGAAGAUCATT against HYAL1 | -0.163

Row | Sequence | median seed-adjusted z-score
45 | CCUUCAUCCGUAUCAUGGATT against POLD1 | -0.715
46 | GCGAUGAGGUGGACUUGUATT against ST3GAL1 | 0.255
47 | GCAUCCUGUUUGUAAAUGATT against DLG4 | -0.498
48 | CCUCAGUGUGGGUAUAAGATT against HIF1A | 0.228
49 | GGAGUAACCUGGAUGAGGATT against C3 | 0.0281
50 | GCUAUUGAGUUUGCCCAAATT against ADHFE1 | 0.418
51 | GGAACACUUUCUCUCUAGATT against NOD2 | 0.129
52 | GGAUGUAUUGUCGCCUGUATT against RENBP | 0.587
53 | GCUUCUAAAUGUGAGACGATT against GCNT4 | -0.0629
54 | GCCUCCUUCUUUGACCGGATT against NACC1 | 1.59 (active)
55 | GGAUUAUUCAUUAUUACAUTT against NDUFB6 | -0.357
56 | UGCUCUACUUCUUAAGUGATT against STARD8 | -0.135
57 | GCAUUAGGUUCACUAAAUATT against GPR160 | -0.278
58 | CGAUAGUGAGUAUAUCAGUTT against ZMYND8 | -0.065
59 | GCUUCAAUGAGACAACCCUTT against IP6K2 | -0.193
60 | CGAAUGUCACCAUAUAUAATT against IL1RL1 | -0.286
61 | CCAGUGGAGUGGUAUCUAUTT against RBBP5 | 0.169
62 | CGACAAUCUAACUUCCGUATT against CYTH3 | 0.196
63 | GCCUGACUGUAACACCCAATT against TXN2 | 0.87
64 | GGAGAGCAAUACAUCAUCATT against GLRX2 | -0.244
65 | GGGUCAUCCGAGAAAAGAATT against ADAMTS17 | 0.257
66 | GACCUGUCACAGAACCAGATT against VASN | 0.213

Row | Sequence | median seed-adjusted z-score
67 | CCCUAUCCAUGUUCCAUGUTT against HDAC10 | -0.165
68 | GCUAACCACUUGGAAGAUATT against PRMT7 | 0.204
69 | GGAAAUUGCUUACAGGAAATT against ARSJ | -0.0978
70 | CAGGUAUUCUGGUCAAUAUTT against ATL3 | 0.201
71 | AAUUUUCCUGUGAUAGAAATT against PATE1 | 1.21 (active)
72 | GGGACCAUCCUGUUCUUCATT against KCNK12 | 1.04 (active)
73 | UUACCAUCGUGAAGAGAAATT against CLEC5A | -1.07 (active)
74 | CACCGUGUUUGACAACUAUTT against RAC2 | -0.596
75 | GAACUUCUACUUUAACAAATT against HS3ST1 | 1.21 (active)
76 | GGGUCAUCAGUAGCAUUGATT against YWHAG | 1.98 (active)
77 | GGAUGUCACUGUUUCUGGATT against CLIC6 | -0.00828
78 | GGAUGAUCGUGACAAGUUUTT against ATP1B3 | -0.225
79 | GGACGAAUGAGUUCCAGUUTT against PCDHB8 | 1.15 (active)
80 | GGUCAAACAAUGUCGCUUUTT against COPB2 | -0.61
81 | CAACAGGUAUAACUACAUATT against CNDP2 | 0.43
82 | GCUAAAUGGAGGAGACUAATT against HHEX | -0.428
83 | GGCUCCUCCUUGUACUCAATT against FOXO3 | -0.712
84 | CGAACUCCGCUUUUUCUUATT against FZD7 | -0.159
85 | GGGAUCUAGUGAAUAAACUTT against EIF2B4 | 0
86 | GAAUUGUUUUAGCUAACGATT against PGM2 | 0.355
87 | GGCGCACGCUUUUCUCUAATT against ACTR1A | 1.28 (active)
88 | CAAAGGAUGUCAUUCGUAATT against CKAP5 | -1.87 (active)

Row | Sequence | median seed-adjusted z-score
89 | GGAACAGCUUAAGAUUGAATT against GNG3 | -0.186
90 | GCUGAGGACUUUAAUAUCUTT against GPR175 | 0.245
91 | GGGAUGUUCUUAGAAGUUUTT against BIK | 0.0492
92 | GGAUCUGUAUCAAGCCGUUTT against APC | 0.154
93 | GGAACCUGGAGAUAUCAUUTT against FUT8 | 0.464
94 | GAACUUAGCUAAAUUGACUTT against BCHE | 0.117
95 | GGUUGUCAUUAACAACAGUTT against DLST | 1.16 (active)
96 | GGGAAGAUAUUUGUCAGCATT against PLXNA2 | 0.308
97 | AAGACAUGAUGUUCCACAATT against ADCY6 | -0.0652
98 | GGAAUGUGCUGGUCGGAGATT against TIE1 | 0.0629
99 | GCCUGAGACCAAAAACAGATT against SLC2A9 | 0.216
100 | CGAAGGAAAUGUACAGCAATT against SLC25A42 | -1.02 (active)
101 | AAGACAUACCGACCUCUUATT against PPIL3 | 0.282
102 | CAAGAGGGUUUUUACCAUATT against SEC11C | 0.508
103 | UGAGUUCUUUAGGACCGAATT against MFAP3L | 1.03 (active)
104 | AGAGCUAGAUGGAAGAACATT against SFRS3 | 2.74 (active)
105 | GAAUUUUGAUGGACAAGUUTT against RAG2 | 0.138
106 | UGAUCAUUGUCCCUACAGATT against SERPINA3 | 0.125
107 | CGAGUUACUUUUCAGCUAATT against MYH4 | -1.8 (active)
108 | CCUUAGAUCUCGCGAAGAATT against DCT | -0.184
